LGR2 inh: inhibitors of bursicon-induced LGR2 CRE-luciferase signal, primary screen, cell-based, HEK293, CRE-luciferase reporter, bursicon stimulation; inhibition, % at 9.99 µM; Drosophila bursicon receptor LGR2 (rickets); hit rate 0.35% among 380,000; AID 720647, 2013; bursicon-stimulated, 4 h;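 active means drop in luminescence signal, shown as inhibition above about 50% in the replicate tests, limit read from the data, passing the limit was not always enough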;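 further: agonist challenge used bursicon conditioned medium at about half maximal strength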
LMP1 NFkB inh: EBV LMP1-driven NF-kappaB luciferase reporter inhibitors, primary screen, cell-based, luminescence, single point; LMP1-induced NF-kappaB luciferase reporter cells; AID 504558, 2011; hit rate 0.69% among 350,000; inhibition, % at 12.5 µM; in the data active means inhibition above about 41%;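 further: 0% = neutral control wells and 100% = reference inhibitor control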
EWS-Fli block: EWS/Fli-driven NR0B1 reporter inhibitors, primary screen, A673 cells, NR0B1 luciferase, luminescence, MLPCN library; viability-normalised; inhibition, % at 12.6 µM; hit rate 0.67% among 350,000; AID 651661, 2012;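 active means mean inhibition of at least 50% after viability correction, with every replicate also passing that limit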;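 further: firefly luciferase signal divided by Alamar Blue viability fluorescence both relative to DMSO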
TWEAK Fn14 block: inhibitors of TWEAK-Fn14 signaling, primary screen, luciferase reporter cells, uHTS; inhibition, % at 10 µM; TWEAK-stimulated Fn14 reporter cells, luciferase luminescence, 8 h; hit rate 2% among 360,000; in the data active means inhibition above about 50%
TROY NFkB inh: inhibitors of TROY-driven NF-kB signaling, primary screen, Q293 LMP1-TROYcd cells, NF-kB luciferase, uHTS | Q293 LMP1-TROYcd NF-kB luciferase reporter, 4 h | inhibition, % at 10 µM | hit rate 0.98% among 360,000;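 active means compounds whose plate-normalised and pattern-corrected inhibition of the luciferase reporter signal at the single screening dose is 50% or more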
PAX8 reporter: inhibitors of PAX8-driven TPO luciferase reporter, primary screen, RMG-I cells, single concentration; hit rate 1.2% among 360,000; SteadyGlo, 24 h; inhibition, % at 12.6 µM;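 active means mean replicate inhibition at least 60% with every replicate also reaching 60%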;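 further: luciferase light reporting Pax8 driven TPO promoter activity; plate controls were median of neutral control wells for no effect and mitoxantrone controls for full effect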
* = called active by the depositor; · = no result given. Compounds with a hit are over-represented: about 3.2% of the library has one in this group of screens.

SMILES | LGR2 inh | LMP1 NFkB inh | EWS-Fli block | TWEAK Fn14 block | TROY NFkB inh | PAX8 reporter
c1ccc2[nH]c(CSc3nnc(-c4ccncc4)o3)nc2c1 | · | 1 | · | 58* | · | ·
COCC(=O)N1CC2(C1)CN(C(=O)c1ccccn1)[C@@H](CO)c1c2c2ccc(OC)cc2n1C | 4 | · | 1 | · | · | ·
COc1ccc(Cn2c(N)c(C#N)c3nc4ccccc4nc32)cc1 | -2 | -27 | · | 33 | 19 | ·
Cc1ccccc1NC(=O)CSc1nnc(-c2ccccc2)n1-c1ccccc1 | · | 0 | · | -10 | 56* | ·
O=C(NCc1ccc2c(c1)OCO2)[C@@H]1[C@@H](CO)[C@@H]2Cn3c(cccc3=O)[C@H]1N2Cc1ccncc1 | -1 | · | 9 | · | · | 14

From PubChem BioAssay
